Screens (PubChem)
Cruzain noTriton = qHTS Assay for Promiscuous and Specific Inhibitors of Cruzain (without detergent). Potency, µM, for the others: max response, negative = inhibition, usual class: inhibitors. purified cruzain, Z-FR-AMC fluorescence, no detergent. 200,000 compounds, 2.3% hits. Cruzipain (Trypanosoma cruzi), P25779. AID 1476, 2009;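 further: plate controls were enzyme without inhibitor for no effect and buffer without enzyme for full effect; nearly all actives have a fitted effect of over 40% in size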
Target sequence (P25779 123-467 limits assumed): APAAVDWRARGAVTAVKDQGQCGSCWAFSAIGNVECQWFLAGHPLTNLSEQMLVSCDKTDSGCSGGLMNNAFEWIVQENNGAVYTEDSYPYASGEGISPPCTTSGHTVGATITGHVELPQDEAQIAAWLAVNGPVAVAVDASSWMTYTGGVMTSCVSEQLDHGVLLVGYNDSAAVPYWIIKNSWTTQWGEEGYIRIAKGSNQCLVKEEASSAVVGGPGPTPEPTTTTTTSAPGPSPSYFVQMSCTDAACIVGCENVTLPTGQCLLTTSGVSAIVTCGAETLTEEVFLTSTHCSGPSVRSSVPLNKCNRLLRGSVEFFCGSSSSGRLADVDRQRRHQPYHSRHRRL
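Purified cruzain at 1.5 nM, pre-incubated 15 min with compound at room temperature in 100 mM sodium acetate pH 5.5, 5 mM DTT, 0.00005% Triton X-100. Reaction started with 2 uM Z-FR-AMC; AMC fluorescence increase over 60 s gives rate.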
Cruzain inh Det = qHTS Assay for Promiscuous and Specific Inhibitors of Cruzain (with detergent) | Potency, µM, inactives show max response, negative = inhibition, actives largely listed as inhibitors | 200,000 compounds, 0.43% hits | AID 1478, 2009 | purified cruzain, Z-FR-AMC fluorescence, 0.01% Triton;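 further: plate controls were neutral wells for no effect and buffer without enzyme for full effect; nearly all actives have a fitted effect of over 40% in size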
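Cruzain (1.5 nM) preincubated 15 min at RT with compound in 100 mM sodium acetate pH 5.5, 5 mM DTT, 0.01% Triton X-100. Reaction started with 2 uM Z-FR-AMC; AMC fluorescence (ex 360/em 450 nm) change over 60 s gave rate.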
* = called active by the depositor; ? = inconclusive. A selection: hits, their analogues and other compounds. The true share with any hit is near 2.6%. The call rests on the fitted dose curve; in most records, active means well fitted curve in the direction sought with a large enough effect; inconclusive means small, poorly fitted or top-dose-only effect, or another doubt; inactive means no such curve, though single readings can be large; an effect the other way counts as inactive or inconclusive. Potency means the concentration at half of the fitted maximal effect.

SMILES	Cruzain noTriton	Cruzain inh Det
C=CCc1ccccc1OCCSc1nc(-c2cccs2)nc2cc(=O)[nH]n12	7.9µM*	0%
COc1cccc(C2CC(c3cccs3)=NN2C(=O)CSc2nc3ccccc3s2)c1OC (stereo unspecified)	13µM*	?
COc1ccc(-c2cc(-c3ccc(C)cc3)nc(SCc3nnc(-c4ccccc4)o3)c2C#N)cc1OC	10µM*	-1%
COc1ccccc1NC(=O)c1c(NC(=O)c2ccco2)sc2c1CCC2	7.9µM*	-5%
CCOc1nc(NC2CCCCC2)nc(NC(C)(C)C)n1	-9%	-10%
Fc1ccccc1Cn1c(-c2ccccc2)nc2ccccc21	3%	1%
CCOc1cc(/C=N\NC(=O)Cn2nc([N+](=O)[O-])cc2C)ccc1OCc1cccc2ccccc12	13µM*	-1%
CCNc1nc(N)nc(Oc2ccc(OCC(=O)OC)nn2)n1	2%	5%
Fc1ccc(NC(=S)N/N=C/c2cccc(Br)c2)c(F)c1	25µM*	-5%
COc1cc(OC)c(NC(=O)N2CCc3c(sc4c3CCCC4)C2c2ccccc2)cc1Cl (stereo unspecified)	10µM*	0%
COc1ccc(OC)c(-n2cnnn2)c1	2%	5%
CCO	3%	6%
Cc1nn(C(C)(C)C)c(OC(=O)c2ccc3c(c2)OCO3)c1S(=O)(=O)c1ccccc1	7%	-6%
CCOc1ccc(/C=C/c2nc(C#N)c(NCc3ccccc3)o2)cc1	3%	-6%
O=C(O)COc1cccc(-c2ocnc2-c2nc(-c3ccccc3)c(-c3ccccc3)o2)c1	7.9µM*	4%
CCN(CC)Cc1c(O)ccc2c(C)c(CC(=O)OC)c(=O)oc12	?	25µM*
CN(CCc1ccc(Cl)c(Cl)c1)CCN1CCCCCC1	-6%	-4%
O=C1c2cccc3cccc(c23)C(=O)N1c1nccs1	6%	-4%
Cc1ccc2sc3ccc(NC(=O)c4ccccc4Cl)cc3c(=O)c2c1	25µM*	3%
Cc1ccc(S(=O)(=O)NC(=O)c2ccc(-c3ccc(C)c4ccccc34)o2)cc1	8%	25µM*
C(=N\Nc1nc(-c2ccccc2)cs1)/c1ccco1	?	-14%
CCOC(=O)c1c(-c2ccc(OCC)cc2)csc1NC(=O)CCN1C(=O)c2ccccc2C1=O	?	-4%
O=C(NCCc1ccc(Cl)cc1)c1ccc2c(c1)N(Cc1ccccc1)CCS2	-24%	-5%
Cc1ccc(S(=O)(=O)N(C)Cc2ccc(C(=O)N/N=C/c3ccc(OC(F)F)cc3)cc2)cc1	10µM*	-1%
COc1ccc(/C=N/NS(=O)(=O)c2ccccc2)cc1OC(=O)c1ccc(C)cc1	?	0%
SMILES	Cruzain noTriton	Cruzain inh Det
CCOc1ccc(CN2C(=O)c3ccccc3Sc3ccc(C(=O)NCc4ccco4)cc32)cc1	32µM*	-4%
Nc1cc2c(nc3c4ccccc4c(N)cc3[n+]2-c2cccc3ccccc23)c2ccccc12 (tested in a mixture with another compound)	1.3µM*	0%
O=C(O)Cc1c[nH]c2ccc(F)cc12	2%	2%
O=C(COc1cc(Cl)c(Cl)cc1Cl)NC(=O)Nc1ccc2c(c1)OCCO2	20µM*	-2%
CCn1c2ccccc2c2cc(/C=N/NC(=O)c3cccc(C)c3)ccc21	7.9µM*	7%
CCOC(=O)N1CCN(c2nc(-c3ccc(Cl)cc3)cs2)CC1	4%	-2%
Cc1ccc(Cn2cc(S(=O)(=O)c3ccc(C(C)C)cc3)c(=O)c3cc4c(cc32)OCO4)cc1	32µM*	-6%
O=c1c(O)cc(C2Oc3cc(O)cc(O)c3CC2O)cc2c(C3Oc4cc(O)cc(O)c4CC3O)cc(O)c(O)c12 (stereo unspecified)	-22%	25µM*
O=C(Nc1nc(-c2ccncc2)cs1)c1ccco1	16µM*	-12%
Cc1ccc(NS(=O)(=O)c2ccc(Cl)c(NC(=S)NC(=O)C3CCCCC3)c2)cc1Cl	32µM*	2%
CCc1ccccc1NC(=O)C(=O)NCCc1sc(-c2cccc(C)c2)nc1C	11%	-8%
CC(C)C[C@@H](CC(=O)N[C@H](CC(=O)N[C@@H]1CCCC[C@H]1C(=O)N[C@H](CC(=O)N[C@@H](CCC(=O)O)CC(=O)O)CC(C)C)C(C)C)NC(=O)[C@@H]1CCCC[C@H]1N	?	2%
Nc1nc(Cc2ccccc2)nc(Cc2ccccc2)c1-c1ccccc1	1%	1%
Clc1ncc(CN2CCN(Cc3ccccc3)CC2)s1	-4%	5%
CC1CCCCN1CCCNC(=O)c1ccc2c(c1)sc1nc(-c3ccc(F)cc3)cn12 (stereo unspecified)	2%	-2%
O=C(Nc1ccc2c(c1)OCCO2)C1CCN(c2cnccn2)CC1	-9%	-3%
Cc1ccc(NC(=O)Cn2c(O)c(N=NC(=O)c3cc4ccccc4cc3O)c3ccccc32)cc1	10µM*	-9%
Cc1cccc(C(=O)N/N=C/c2ccncc2)c1	4%	0%
Cn1c(=O)c2sccc2n2c(CCC(=O)N3CCN(c4cccc(Cl)c4)CC3)nnc12	10%	-3%
c1ccc2c(c1)sc1nnnn12	-13%	4%
CCCCc1nn2c(=O)cc(COC(=O)c3ccc(NC(=O)c4cccc(OC)c4)cc3)nc2s1	-2%	8%
O=C(CSc1oc(-c2ccco2)nc1S(=O)(=O)c1ccc(Br)cc1)c1ccc(Cl)cc1	20µM*	-5%
CC1=C(C(=O)Nc2ccc(C)cc2C)C(c2ccc(C(C)C)cc2)n2nc(C(F)(F)F)nc2N1 (stereo unspecified)	20%	-3%
Cc1cccc(C)c1NC(=O)COc1cccc(/C=N/NC(=O)C(=O)NCc2ccccc2)c1	25µM*	7%
CC(C)NC(=S)N=Nc1c(O)[nH]c2ccc(C(C)C)cc12	4%	-8%
SMILES	Cruzain noTriton	Cruzain inh Det
Cc1ccccc1OCC(=O)N/N=C/c1ccc2c(c1)OCCO2	-14%	-5%
CCCn1c(=O)c2sccc2n2c(CCCC(=O)N3CCN(c4cccc(C)c4C)CC3)nnc12	0%	-1%
Cc1cc(NC(=O)CN2C(=O)c3cccnc3Sc3ccccc32)ccc1Br	-9%	-2%
COc1ccccc1/C=C/C=C1N=C(/C=C/c2ccc(Cl)cc2)OC/1=O	16µM*	-21%
CCOc1ccc(C(=O)/C=C/Nc2ccc(S(=O)(=O)N=C(N)N)cc2)cc1	-18%	-5%
CCC1(CC)Cc2ccccc2-c2nc(-c3ccccc3)oc(=O)c21	?	-1%
Cn1c(=O)c2c(nc(N3CCOCC3)n2Cc2ccc(Br)cc2)n(C)c1=O	6%	-3%
Cc1cnc(CNc2ncnc3ccc(-c4ccccc4C)cc23)cn1	3%	0%
CCNc1ncc2nc(-c3cccs3)c(=O)n(CCC#N)c2n1	-4%	-7%
O=c1oc2cc(OCc3c(F)cccc3Cl)ccc2cc1-c1ccccn1	23%	0%
COc1ccc(C(=O)NNC(=O)c2cc3cc([N+](=O)[O-])ccc3oc2=O)cc1OC	1%	-1%
CCOc1cc(S(=O)(=O)N(Cc2ccccc2)Cc2ccccc2)c(OCC)cc1-n1cnnn1	-9%	-2%
Cc1ccc(NC(=O)c2cc3c(s2)CCC3)cc1S(=O)(=O)N1CCOCC1	7%	-5%
